Measured values from PubChem BioAssay (NCATS).
Several values for one entry are separate records, joined by “and”; a condition that tells them apart may be missing. Equal values may be shown once. Inconclusive results are not listed. Activity calls are given as the source filed them. Calls follow the shape of the dose curve; as a rule, active = well fitted inhibition curve with a large enough effect; inconclusive = small, poorly fitted or top-dose-only effect; inactive = flat fitted curve, though single readings scatter.

Legend:
Experiment in all cases: qHTS profiling for inhibitors of Plasmodium falciparum proliferation (AID 504749); also: nearly all actives have a fitted effect of over 60% in size
Details in all cases: P. falciparum in erythrocytes, SYBR Green DNA, 72 h; series mostly up to 28.7 µM
CP185 = tested on: CP185
How it was run: (§1)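 In a 72 h erythrocytic culture (37 C, humidified, 5% CO2) at 2.5% hematocrit and 0.3% starting parasitemia, compounds were tested; SYBR Green I in detergent lysis buffer stained parasite DNA overnight.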

CP191 = tested on: CP191
How it was run: as §1

CP192 = tested on: CP192
How it was run: as §1

CP194 = tested on: CP194
How it was run: as §1

CP201 = tested on: CP201
How it was run: as §1

CP203 = tested on: CP203
How it was run: as §1

CP211 = tested on: CP211
How it was run: as §1

CP215 = tested on: CP215
How it was run: as §1

CP217 = tested on: CP217
How it was run: as §1

CP237 = tested on: CP237
How it was run: as §1

CP238 = tested on: CP238
How it was run: as §1

CP247 = tested on: CP247
How it was run: as §1

CP250 = tested on: CP250
How it was run: as §1

CP252 = tested on: CP252
How it was run: as §1

CP256 = tested on: CP256
How it was run: as §1

CP260 = tested on: CP260
How it was run: as §1

CP262 = tested on: CP262
How it was run: as §1

CP265 = tested on: CP265
How it was run: as §1

CP266 = tested on: CP266
How it was run: as §1

CP268 = tested on: CP268
How it was run: as §1

Measured: Potency
Potency is read from the fitted curve at half-maximal effect.

CC[n+]1c(-c2ccccc2)c2cc(N)ccc2c2ccc(N)cc21
active: CP185 158 nM and 316 nM | CP191 282 nM and 447 nM | CP192 190 nM and 426 nM | CP194 269 nM and 1.2 µM | CP201 379 nM and 1.35 µM | CP203 213 nM and 675 nM | CP211 213 nM and 601 nM | CP215 239 nM and 953 nM | CP217 355 nM and 631 nM | CP237 158 nM and 398 nM | CP238 112 nM and 355 nM | CP247 282 nM and 631 nM | CP250 178 nM and 355 nM | CP252 100 nM and 282 nM | CP256 31.6 nM and 63.1 nM | CP260 199 nM and 398 nM | CP262 95.3 nM and 107 nM | CP265 251 nM and 794 nM | CP266 301 nM and 601 nM | CP268 107 nM and 379 nM

COP(=O)(OC)C(O)C(Cl)(Cl)Cl (stereo not given)
inactive: CP185 | CP191 | CP192 | CP194 | CP201 | CP203 | CP211 | CP215 | CP217 | CP237 | CP238 | CP247 | CP250 | CP252 | CP256 | CP260 | CP262 | CP265 | CP266 | CP268

CCOC(=O)NC(O)C(Cl)(Cl)Cl (stereo not given)
inactive: CP185 | CP191 | CP192 | CP194 | CP201 | CP203 | CP211 | CP215 | CP217 | CP237 | CP238 | CP247 | CP250 | CP252 | CP256 | CP260 | CP262 | CP265 | CP266 | CP268

CNC(=O)Oc1cccc2ccccc12
inactive: CP185 | CP191 | CP192 | CP194 | CP201 | CP203 | CP211 | CP215 | CP217 | CP237 | CP238 | CP247 | CP250 | CP252 | CP256 | CP260 | CP262 | CP265 | CP266 | CP268

Cc1ncc2n1-c1ccc(Cl)cc1C(c1ccccc1F)=NC2
inactive: CP185 | CP191 | CP192 | CP194 | CP201 | CP203 | CP211 | CP215 | CP217 | CP237 | CP238 | CP247 | CP250 | CP252 | CP256 | CP260 | CP262 | CP265 | CP266 | CP268

CCN(Cc1ccc(Cl)nc1)/C(=C/[N+](=O)[O-])NC
inactive: CP185 | CP191 | CP192 | CP194 | CP201 | CP203 | CP211 | CP215 | CP217 | CP237 | CP238 | CP247 | CP250 | CP252 | CP256 | CP260 | CP262 | CP265 | CP266 | CP268

NCc1cccnc1
inactive: CP185 | CP191 | CP192 | CP194 | CP201 | CP203 | CP211 | CP215 | CP217 | CP237 | CP238 | CP247 | CP250 | CP252 | CP256 | CP260 | CP262 | CP265 | CP266 | CP268

CCN(CC)C(C)C(=O)c1ccccc1 (stereo not given)
inactive: CP185 | CP191 | CP192 | CP194 | CP201 | CP203 | CP211 | CP215 | CP217 | CP237 | CP238 | CP247 | CP250 | CP252 | CP256 | CP260 | CP262 | CP265 | CP266 | CP268

CC(C)(C)OC(=O)c1ncn2c1[C@@H]1CCCN1C(=O)c1c(Br)cccc1-2
inactive: CP185 | CP191 | CP192 | CP194 | CP201 | CP203 | CP211 | CP215 | CP217 | CP237 | CP238 | CP247 | CP250 | CP252 | CP256 | CP260 | CP262 | CP265 | CP266 | CP268

C[C@H]1C(=O)O[C@@H]2CCN3CC=C(COC(=O)[C@](C)(O)[C@]1(C)O)[C@H]23
inactive: CP185 | CP191 | CP192 | CP194 | CP201 | CP203 | CP211 | CP215 | CP217 | CP237 | CP238 | CP247 | CP250 | CP252 | CP256 | CP260 | CP262 | CP265 | CP266 | CP268

CC(C)NCC(O)c1ccc(N)c(C#N)c1 (stereo not given)
inactive: CP185 | CP191 | CP192 | CP194 | CP201 | CP203 | CP211 | CP215 | CP217 | CP237 | CP238 | CP247 | CP250 | CP252 | CP256 | CP260 | CP262 | CP265 | CP266 | CP268

CNC(=O)NC(O)C(Cl)(Cl)Cl (stereo not given)
inactive: CP185 | CP191 | CP192 | CP194 | CP201 | CP203 | CP211 | CP215 | CP217 | CP237 | CP238 | CP247 | CP250 | CP252 | CP256 | CP260 | CP262 | CP265 | CP266 | CP268

CCC(=O)O[C@H]1CC[C@H]2[C@@H]3CCC4=CC(=O)CC[C@]4(C)[C@H]3CC[C@]12C
inactive: CP185 | CP191 | CP192 | CP194 | CP201 | CP203 | CP211 | CP215 | CP217 | CP237 | CP238 | CP247 | CP250 | CP252 | CP256 | CP260 | CP262 | CP265 | CP266 | CP268

Cc1ccc(N=CN(C)C=Nc2ccc(C)cc2C)c(C)c1
inactive: CP185 | CP191 | CP192 | CP194 | CP201 | CP203 | CP211 | CP215 | CP217 | CP237 | CP238 | CP247 | CP250 | CP252 | CP256 | CP260 | CP262 | CP265 | CP266 | CP268

CC(C)C(Br)C(=O)NC(N)=O (stereo not given)
inactive: CP185 | CP191 | CP192 | CP194 | CP201 | CP203 | CP211 | CP215 | CP217 | CP237 | CP238 | CP247 | CP250 | CP252 | CP256 | CP260 | CP262 | CP265 | CP266 | CP268

OC(c1ccccc1)(c1ccccc1)C1CCNCC1
inactive: CP185 | CP191 | CP192 | CP194 | CP201 | CP203 | CP211 | CP215 | CP217 | CP237 | CP238 | CP247 | CP250 | CP252 | CP256 | CP260 | CP262 | CP265 | CP266 | CP268

CCCCCCCCCCCC[N+](C)(C)CCOc1ccccc1
active: CP185 7.94 µM | CP191 4.47 µM | CP192 9.53 µM | CP194 15.1 µM | CP201 10.7 µM | CP203 10.7 µM | CP211 8.49 µM | CP215 12 µM | CP217 6.31 µM | CP237 5.01 µM | CP238 7.94 µM | CP247 7.08 µM | CP250 7.94 µM | CP252 7.94 µM | CP256 5.62 µM | CP260 3.98 µM | CP262 5.36 µM | CP265 6.31 µM | CP266 15.1 µM | CP268 9.53 µM

NC(=O)CN1CCCC1=O
inactive: CP185 | CP191 | CP192 | CP194 | CP201 | CP203 | CP211 | CP215 | CP217 | CP237 | CP238 | CP247 | CP250 | CP252 | CP256 | CP260 | CP262 | CP265 | CP266 | CP268

C[C@]12CC[C@H]3[C@@H](CC=C4C[C@@H](O)CC[C@@]43C)[C@@H]1CC[C@@H]2O
inactive: CP185 | CP191 | CP192 | CP194 | CP201 | CP203 | CP211 | CP215 | CP217 | CP237 | CP238 | CP247 | CP250 | CP252 | CP256 | CP260 | CP262 | CP265 | CP266 | CP268

CCC1(c2ccccc2)CCC(=O)NC1=O (stereo not given)
inactive: CP185 | CP191 | CP192 | CP194 | CP201 | CP203 | CP211 | CP215 | CP217 | CP237 | CP238 | CP247 | CP250 | CP252 | CP256 | CP260 | CP262 | CP265 | CP266 | CP268

CCNc1nc(Cl)nc(NCC)n1
inactive: CP185 | CP191 | CP192 | CP194 | CP201 | CP203 | CP211 | CP215 | CP217 | CP237 | CP238 | CP247 | CP250 | CP252 | CP256 | CP260 | CP262 | CP265 | CP266 | CP268

CCC1(CC)C(=O)NC(=O)NC1=O
inactive: CP185 | CP191 | CP192 | CP194 | CP201 | CP203 | CP211 | CP215 | CP217 | CP237 | CP238 | CP247 | CP250 | CP252 | CP256 | CP260 | CP262 | CP265 | CP266 | CP268

O=c1n(Cl)c(=O)n(Cl)c(=O)n1Cl
inactive: CP185 | CP191 | CP192 | CP194 | CP201 | CP203 | CP211 | CP215 | CP217 | CP237 | CP238 | CP247 | CP250 | CP252 | CP256 | CP260 | CP262 | CP265 | CP266 | CP268

COP(=O)(OC)OC=C(Cl)Cl
inactive: CP185 | CP191 | CP192 | CP194 | CP201 | CP203 | CP211 | CP215 | CP217 | CP237 | CP238 | CP247 | CP250 | CP252 | CP256 | CP260 | CP262 | CP265 | CP266 | CP268
